10 molecules from PubChem BioAssay (NCATS) can be followed below.

Values joined by “and” are separate entries in the source; they are usually repeats but may differ in a detail not shown here. Identical values can stand only once. Records with an inconclusive call do not appear. Unmarked numbers belong to inactive results. Active and inactive are the calls of the source. Calls come from the whole dose curve; as a rule, active = well fitted inhibition curve with a large enough effect; inconclusive = small, poorly fitted or top-dose-only effect; inactive = flat fitted curve, though single readings scatter.
% is set by controls: 0 for no effect and ±100 for the full control effect; potency is the fitted concentration of half-maximal effect.

This test is described as follows: Primary qHTS for inhibitors of nuclear receptor binding SET domain protein 2 (NSD2) in an isogenic RCH-ACV NSD2 p.E1099K mutant (9B) (AID 1645876). Note: nearly all actives have a fitted effect of over 70% in size. The note with it: RCH-ACV (leukaemia line) NSD2 E1099K (9B) viability, CellTiter-Glo, 72 h; series mostly up to 44.9 µM; activity change, negative = viability loss: at the top concentration. (qHTS replaces the single test concentration by a dilution series.)
On to `C[C@@H](Oc1cc(-c2cnn(C3CCNCC3)c2)cnc1N)c1c(Cl)ccc(F)c1Cl`, for which the Potency was 1.45 µM (active) and 1.83 µM (active) and 1.48 µM (active).
Take `CC(C)c1cnn2c(NCc3ccccc3)cc(N[C@@H](CO)[C@H](O)CO)nc12`: the Potency was 515 nM (active) and 186 nM (active).
As for `Cc1ccc(C(=O)Nc2cccc(C(F)(F)F)c2)cc1-c1ccc2nc(NCCN3CCOCC3)ncc2c1`, the Potency was 1.45 µM (active) and 2.63 µM (active).
On the same count and under the same terms, under `CC1(C)CC(=O)c2c(C(F)(F)F)nn(-c3ccc(C(N)=O)c(NC4CCC(OC(=O)CN)CC4)c3)c2C1` (stereo not given) stands 103 nM (active) and 74.2 nM (active); under `COc1c(OCCCN2CCOCC2)ccc2c3n(c(=NC(=O)c4cnc(N)nc4)nc12)CCN3`, 9.4 nM (active) and 24.1 nM (active).
The same measure, in the same setting: the same measure for `Cc1cc(Nc2cc(CN3CCOCC3)c3nc(C)c(Cc4ccc(Cl)cc4F)n3n2)n[nH]1`: 3.26 µM (active) and 1.86 µM (active); for `CN(C)Cc1c(C(=O)NCCOc2ccc(C(=O)NO)cc2)oc2ccccc12`: 515 nM (active) and 332 nM (active).
As for `Cn1cncc1[C@@](N)(c1ccc(Cl)cc1)c1ccc2c(c1)c(-c1cccc(Cl)c1)cc(=O)n2C`, the “activity change, negative = viability loss” value is -8.68%.
`c1ccc2c(CCNc3ccc(Nc4ccncc4)cc3)c[nH]c2c1`: the Potency was 728 nM (active) and 332 nM (active).
Regarding `O=C(Nc1nc2cccc(-c3ccc(CN4CCS(=O)(=O)CC4)cc3)n2n1)C1CC1`, the Potency was 14.5 µM (active) and 14.8 µM (active).
